Where a name gives a salt, the structure may show the parent alone. Values without a mark were called inactive.
Legend:
Details in all cases: 20 µM
[1] = test system: Salmonella enterica typhimurium; assay: growth AUC normalised to DMSO control (fraction of control); higher = less growth inhibition, active = hit call of the paper
Method in brief: (§1)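 Hemin and NAD were added to the medium for Haemophilus parainfluenzae. All pathogens, after two anaerobic passages, were inoculated at a starting OD578 of 0.01 into pre-reduced mGAM plates with 20 μM compound and 1% DMSO under breathable seals, and OD578 was read hourly for 24 h in three biological replicates. AUC of each growth curve was obtained with the trapezoidal rule up to the exponential-to-stationary transition and normalised to DMSO controls from the same plate.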

Shigella flexneri = assay: as above
Method in brief: as §1

Vibrio cholerae = assay: as above
Method in brief: as §1

[2] = test system: Yersinia pseudotuberculosis; assay: as above
Method in brief: as §1

P. vulgatus RND KO = assay: growth AUC normalised to DMSO control (median) (fraction of control); higher = less growth inhibition, active = hit call of the paper
Method in brief: (§2)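 For normalised area under the curve, growth curves were truncated at entry into stationary phase, integrated by the trapezoidal rule and divided against vehicle wells on the same plate. The curves came from strains passaged twice overnight without oxygen and then grown in mGAM in 96-well plates at a starting OD578 of 0.01. Each well held an approved-drug library compound at 20 μM with 1% DMSO, and OD578 was read hourly for 24 h in an anaerobic incubator. Values are medians of three biological replicates.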

P. vulgatus WT = assay: as above
Method in brief: as §2

[3] = test system: S. enterica typhimurium WT; assay: as above
Method in brief: as §2

[4] = test system: S. enterica typhimurium tolC KO; assay: as above
Method in brief: as §2
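Throughout, for growth AUC normalised to DMSO control (median): active when median AUC fell below 0.1.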

Row | SMILES | growth AUC normalised to DMSO control [1] | growth AUC normalised to DMSO control (Shigella flexneri) | growth AUC normalised to DMSO control (Vibrio cholerae) | growth AUC normalised to DMSO control [2] | growth AUC normalised to DMSO control (P. vulgatus RND KO) | growth AUC normalised to DMSO control (P. vulgatus WT) | growth AUC normalised to DMSO control [3] | growth AUC normalised to DMSO control [4]
1 | CC(CCc1ccc(O)cc1)NCCc1ccc(O)c(O)c1 (stereo not given) [Dobutamine hydrochloride] | 0.988 | 0.976 | 0.99 | 1 | 0.993 | 0.999 | 1.01 | 0.998
2 | CC1(C)OC(=O)NC1=O [Dimethadione] | 0.972 | 0.995 | 1.01 | 0.998 | 1.02 | 1 | 0.99 | 0.997
3 | CC(C)(C)NC[C@H](O)c1ccc(O)c(CO)c1 [Levalbuterol hydrochloride] | 0.95 | 1.01 | 1.01 | 0.992 | 0.962 | 0.992 | 1.01 | 0.997
4 | Cc1cc2c(s1)Nc1ccccc1N=C2N1CCN(C)CC1 [Olanzapine] | 0.997 | 0.996 | 0.997 | 1.01 | 1.03 | 1.03 | 1.02 | 0.994
5 | Cc1c(C)c2c(c(C)c1O)CCC(C)(COc1ccc(CC3SC(=O)NC3=O)cc1)O2 (stereo not given) [Troglitazone] | 0.992 | 0.97 | 0.986 | 0.974 | 0.839 | 0.892 | 0.997 | 0.97
6 | CC(=O)OCC(=O)NCCCOc1cccc(CN2CCCCC2)c1 [Roxatidine acetate hydrochloride] | 0.99 | 0.981 | 1 | 0.939 | 0.996 | 0.985 | 0.994 | 0.986
7 | O=C(COc1ccc(Cl)cc1)N1CCN(Cc2ccc3c(c2)OCO3)CC1 [Fipexide hydrochloride] | 0.987 | 0.971 | 0.875 | 0.992 | 1 | 0.966 | 0.995 | 0.942
8 | c1ccc(CNc2ncnc3nc[nH]c23)cc1 [Aminopurine, 6-benzyl] | 1 | 1 | 0.953 | 1.01 | 1 | 0.985 | 1 | 0.995
9 | Cc1c(OCC(F)(F)F)ccnc1C[S+]([O-])c1nc2ccccc2[nH]1 (stereo not given) [Lansoprazole] | 1 | 1 | 0.941 | 0.994 | 0.984 | 0.973 | 1 | 0.852
10 | N/C(=N\C(=O)c1nc(Cl)c(N)nc1N)NCc1ccccc1 [Benzamil hydrochloride] | 0.972 | 0.986 | 0.99 | 0.998 | 0.996 | 0.991 | 0.998 | 0.984
11 | CC(=O)Nc1ccc(O)cc1 [Acetaminophen] | 0.992 | 0.99 | 0.997 | 0.996 | 1.02 | 1.01 | 1 | 0.998
12 | CCc1nc(N)nc(N)c1-c1ccc(Cl)cc1 [Pyrimethamine] | 0.915 (active) | 0.851 (active) | 0.908 | 0.932 | 0.57 | 0.288 | 0.93 | 0.66
13 | NS(=O)(=O)c1cc(C(=O)O)cc(N2CCCC2)c1Oc1ccccc1 [Piretanide] | 1.03 | 1.07 | 1.08 | 1.01 | 1.06 | 1.07 | 1 | 0.997
14 | CCOC(=O)C1=C(C)NC(C)=C(C(=O)OC)C1c1cccc(Cl)c1Cl (stereo not given) [Felodipine] | 0.987 | 1 | 1 | 0.883 | 1.01 | 1.03 | 1 | 1
15 | Cc1cc(-c2ccccc2)nnc1NCCN1CCOCC1 [Minaprine dihydrochloride] | 0.997 | 1.01 | 1.02 | 1 | 1 | 0.998 | 1 | 0.998
16 | NC[C@@H]1O[C@H](O[C@H]2[C@@H](O)[C@H](O[C@@H]3[C@@H](O)[C@H](N)C[C@H](N)[C@H]3O[C@H]3O[C@H](CO)[C@@H](O)[C@H](O)[C@H]3N)O[C@@H]2CO)[C@H](N)[C@@H](O)[C@@H]1O [Paromomycin sulfate] | 1.01 | 0.993 | 1.01 | 0.997 | 1 | 0.991 | 1 | 1
17 | C#C[C@]1(O)CC[C@H]2[C@@H]3CCC4=CCCC[C@@H]4[C@H]3CC[C@@]21C [Lynestrenol] | 0.997 | 0.973 | 1.01 | 0.972 | 0.945 | 0.976 | 1.02 | 1
18 | COc1ccc(NS(=O)(=O)c2ccc(N)cc2)nn1 [Sulfamethoxypyridazine] | 1.02 | 1.04 | 1.03 | 0.996 | 1.02 | 1.04 | 1.01 | 0.986
19 | CCCNC(=O)NS(=O)(=O)c1ccc(Cl)cc1 [Chlorpropamide] | 1 | 1.02 | 1.01 | 0.996 | 1.02 | 1.06 | 1.01 | 1.04
20 | C[C@H]1O[C@H](O[C@H]2[C@H](O)[C@@H](O)[C@@H](O[C@@H]([C@H](O)[C@@H](O)C=O)[C@H](O)CO)O[C@@H]2CO)[C@H](O)[C@@H](O)[C@@H]1N[C@H]1C=C(CO)[C@@H](O)[C@H](O)[C@H]1O [Acarbose] | 1.04 | 0.995 | 0.999 | 1.01 | 1.01 | 0.884 | 1.03 | 1
21 | C1N2CN3CN1CN(C2)C3 [Methenamine] | 1.02 | 1.02 | 1.05 | 1.03 | 1 | 1.03 | 1 | 0.991
22 | NC[C@H]1CC[C@H](C(=O)O)CC1 [Tranexamic acid] | 1 | 1.01 | 1.04 | 1.02 | 1.04 | 1.04 | 1 | 1
23 | CC(N)C12CC3CC(CC(C3)C1)C2 (stereo not given) [Rimantadine hydrochloride] | 0.99 | 0.987 | 0.985 | 0.869 | 0.978 | 0.983 | 0.996 | 0.989
24 | Cc1cccn2c(=O)c(-c3nnn[nH]3)cnc12 [Pemirolast potassium] | 0.968 | 0.946 | 0.921 | 0.964 | 0.998 | 1.01 | 0.993 | 0.995
25 | COC(=O)CCc1ccc(OCC(O)CNC(C)C)cc1 (stereo not given) [Esmolol hydrochloride] | 1.01 | 1.06 | 1.06 | 1 | 1.05 | 1.09 | 1 | 1.01
26 | Cc1c(N(C)C)c(=O)n(-c2ccccc2)n1C [Amidopyrine] | 1.01 | 1.03 | 1.05 | 1.01 | 1 | 1.02 | 1.01 | 0.999
27 | CC(C)NC(=N)NC(=N)Nc1ccc(Cl)cc1 [Proguanil hydrochloride] | 0.959 | 0.962 | 0.985 | 0.992 | 1 | 1.01 | 0.988 | 0.984
28 | Cc1cccc(C)c1OCC(C)N (stereo not given) [Mexiletine hydrochloride] | 1.01 | 1.05 | 1.05 | 1.01 | 1.03 | 1.05 | 1 | 0.999
29 | Cc1cnc(NC(=O)C2=C(O)c3ccccc3S(=O)(=O)N2C)s1 [Meloxicam] | 1.01 | 0.953 | 0.837 (active) | 1 | 0.982 | 0.991 | 0.994 | 0.947
30 | CC(=O)N(CC(C)C(=O)O)c1c(I)cc(I)c(N)c1I (stereo not given) [Iocetamic acid] | 0.985 | 0.948 | 0.939 | 0.99 | 0.984 | 0.974 | 0.989 | 0.988

Reference: the supplement of paper PMC12350171
